# This is a sample that favours compounds with a hit; in the whole collection about 1.3% have one here.
# sEH inhibitor: soluble epoxide hydrolase (human) inhibition; P34913; 91,000 compounds, 0.34% hits; recombinant human sEH enzymatic activity assay; inhibition, % at 2 µM; in the data active = inhibition above about 80%
# BAP1 inh: inhibitors of human BAP1 deubiquitinase; recombinant BAP1, Ub-AMC hydrolysis fluorescence kinetic; stronger effect = lower value; calls only at 20 µM; 72,000 compounds, 0.48% hits; AID 436;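 active = activity remaining at or below 50% of control, provided the compound also passes the data quality filters; inactive = the rest, including low values that fail the filters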;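 note: 100% = DMSO wells rate and 0% = substrate alone blank rate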
# Target sequence (Q92560 whole entry, looked up): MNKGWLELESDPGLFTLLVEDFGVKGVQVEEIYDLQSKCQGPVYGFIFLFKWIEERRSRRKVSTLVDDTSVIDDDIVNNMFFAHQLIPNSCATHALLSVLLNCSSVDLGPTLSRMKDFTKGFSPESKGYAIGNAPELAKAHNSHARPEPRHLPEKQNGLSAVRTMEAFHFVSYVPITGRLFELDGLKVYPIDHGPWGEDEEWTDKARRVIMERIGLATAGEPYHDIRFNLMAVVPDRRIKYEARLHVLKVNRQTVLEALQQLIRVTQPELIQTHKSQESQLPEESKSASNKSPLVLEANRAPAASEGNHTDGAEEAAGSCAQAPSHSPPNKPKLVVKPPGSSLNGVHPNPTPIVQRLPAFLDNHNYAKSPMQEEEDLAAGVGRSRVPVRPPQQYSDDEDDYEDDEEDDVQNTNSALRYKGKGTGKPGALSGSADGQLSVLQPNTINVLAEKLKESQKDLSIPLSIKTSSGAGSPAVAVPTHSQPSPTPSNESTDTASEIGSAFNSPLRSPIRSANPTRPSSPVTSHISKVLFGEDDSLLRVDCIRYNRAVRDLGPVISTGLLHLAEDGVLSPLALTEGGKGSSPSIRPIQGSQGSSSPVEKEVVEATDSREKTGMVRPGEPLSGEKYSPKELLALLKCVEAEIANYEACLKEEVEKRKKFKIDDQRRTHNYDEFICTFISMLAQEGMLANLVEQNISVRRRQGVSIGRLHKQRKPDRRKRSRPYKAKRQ
# PLAP activator: activators of human placental alkaline phosphatase; P05187; purified PLAP enzyme, luminescent substrate read-out; stronger effect = higher value; activation fold at 20 µM; 96,000 compounds, 1.2% hits; in the data active = activation fold above about 2
# sEH act: activators of human soluble epoxide hydrolase | purified human sEH enzymatic activity, activator screen | activation, % at 2 µM | 91,000 compounds, 0.04% hits; in the data active = activation above about 37%
# BAP1 inh conf: confirmation of human BAP1 enzyme inhibitors | shares compounds with BAP1 inh | purified BAP1, Ub-ethyl ester hydrolysis, HPLC; stronger effect = lower value | % of control activity, % at 20 µM | 310 compounds, 8% hits;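 active = percent of control activity at or below 60%; inconclusive = HPLC trace unusable from injection failure or solvent front hiding peaks; inactive = the rest, plus ubiquitin peak ratio over a set limit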
# Starred values were filed as active, the others as inactive; i = inactive; ? = inconclusive; · = no result shown; + = active, no number.
SMILES,sEH inhibitor,BAP1 inh,PLAP activator,sEH act,BAP1 inh conf
CCOC(=O)N1CCN(C(=O)CN(c2cccc(C)c2)S(=O)(=O)c2ccc(C)cc2)CC1,·,i,1.4,·,·
CCOc1cccc(NCc2cc3c(C(C)(C)C)nn(-c4ccccc4)c3[nH]c2=O)c1,24,·,12,-22,·
Nc1c(C(O)(C(F)(F)F)C(F)(F)F)ccc2ccccc12,·,+,·,·,·
O=C(Nc1c2c(nn1-c1ccc(Cl)cc1)CSC2)c1ccc([N+](=O)[O-])cc1,·,i,·,·,·
O=C(Nc1cccc(-c2nc3ccccc3[nH]2)c1)c1cccc(NC(=O)c2ccco2)c1,·,+,1.6,·,135
CCc1cc(C(=O)Cc2cnn(-c3ccccc3)c2)c(O)cc1O,·,+,1.2,·,129
CCCCCOC(=O)CSc1nc2c(c(=O)[nH]c(=O)n2C)n1CCc1ccccc1,4,+,0.7,1,96
Cc1ccccc1-c1nc(CN2CCC(C(=O)NCc3ccco3)CC2)c(C)o1,10,i,1.3,-8,·
Cc1ccccc1Nc1nc(-c2ccc([N+](=O)[O-])cc2)cs1,·,i,·,·,·
Cc1ccc(-n2nnnc2SCC(=O)Nc2ccc3c(c2)COC3=O)cc1C,50,+,0.7,-50,77
CC12CCC(c3c(C(=O)O)nn(-c4ccccc4)c31)C2(C)C (stereo not given),-15,i,1.1,12,·
COc1ccc2nc(NC(=O)c3ccc(S(=O)(=O)N(C)C)cc3)sc2c1,·,i,·,·,·
COC(=O)c1cc2nc(-c3ccc(OC)c(OC)c3)cc(C(F)(F)F)n2n1,-6,+,0.9,7,129
CCOc1cc(C(=O)O)cc(Cl)c1OCC#N,5,+,1.1,-5,104
CN1CCN(Cc2cc(Br)c(O)c3ncccc23)CC1,·,i,·,·,·
COc1cccc(CN(Cc2ccco2)C(c2ccc(F)cc2)c2nnnn2C(C)(C)C)c1 (stereo not given),-19,+,1.5,16,71
Nc1nn(S(=O)(=O)c2cccc3nsnc23)cc1-c1ccc(Br)cc1,-19,+,0.8,19,?
O=C(c1ccco1)[C@@H]1[C@@H]2C(=O)N(c3ccccc3)C(=O)[C@@H]2C2c3ccccc3C=CN21 (stereo not given in full),-4,+,1.3,4,?
O=C(N/N=C/c1ccc(-c2ccc(S(=O)(=O)Nc3ncccn3)cc2)o1)c1cc2ccccc2cc1O,-4,·,1.9,1,·
O=C(Oc1ccccc1)c1ccc(=O)oc1,·,i,·,·,·
c1ccc(-c2cc(-c3nn4c(-c5ccco5)nnc4s3)c3ccccc3n2)cc1,0,+,1.5,2,109
CCCSC1=N/C(=C\C=C\c2ccco2)C(=O)S1,3,+,1.2,-3,86
Cc1occc1C(=O)Nc1ccc2ccccc2c1,·,i,0.9,·,·
Cc1cccc2cc(C(c3nnnn3C(C)(C)C)N3CCN(C(=O)c4ccco4)CC3)c(=O)[nH]c12 (stereo not given),-12,+,1,16,42*
COc1ccccc1CN(Cc1cc2c(C)ccc(C)c2[nH]c1=O)Cc1nnnn1Cc1ccco1,-5,+,0.9,4,94
SMILES,sEH inhibitor,BAP1 inh,PLAP activator,sEH act,BAP1 inh conf
Cc1ccc2cc3c(NC(=O)c4ccco4)nn(CC(C)C)c3nc2c1,-7,+,0.9,7,109
CCN(CC)S(=O)(=O)c1ccc(NC(=O)CCC2CCCCC2)cc1,-8,·,2.9*,11,·
CCOC(=O)c1cnc(SCC(=O)Nc2sc(C)c(C)c2C#N)nc1N,5,+,1,-6,31*
COc1ccc(NC(=O)c2nc[nH]c2C(=O)Nc2ccccc2C)cc1,-8,+,1,8,156
Brc1ccc(C2Nc3cccc4cccc(c34)N2)o1,3,+,0.9,1,86
CCCCCCCCCOC(=O)C(CC(=O)O)N1CCOCC1 (stereo not given),-8,·,2*,10,·
Cc1scc(C(=O)N/N=C/c2ccco2)c1C,27,·,·,-29,·
CN(C(=O)CSc1nnc2ccccn12)C1CCS(=O)(=O)C1 (stereo not given),4,·,0.9,0,·
CC(C)OC(=O)c1c(NC(=O)CCn2nnc3ccccc32)sc2c1CCCC2,·,+,1,·,89
Cc1cccc(C(=O)Nc2cccc(-c3nc4cc(C)ccc4o3)c2C)c1,·,i,·,·,·
CC(=O)Nc1ccc(S(=O)(=O)N2CCN(c3ccccn3)CC2)cc1,-10,·,0.9,8,·
COC(=O)C1=C(C)N(C)C(=S)NC1c1ccc(Br)cc1 (stereo not given),·,i,·,·,·
COc1ccc2cc(CN(CCc3ccccc3)Cc3nnnn3Cc3ccco3)c(=O)[nH]c2c1,4,·,1.7,-7,·
CSCCC(/C(O)=C(\C#N)c1nc2ccccc2[nH]1)N1C(=O)c2ccccc2C1=O (stereo not given),-3,+,2*,4,114
